# Compounds without any hit were thinned out: in the full panel of roughly 79,000, 15% have a hit. Values without a mark were called inactive. Active and inactive are the calls of the source. Rule as the data show it: active = growth inhibition above about 70%; inactive = the rest.
# Assay: NCI Yeast Anticancer Drug Screen. Data for the rad50 strain (AID 155);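 also: 0% = growth of vehicle-only cultures of the same strain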
# Details: S. cerevisiae rad50 strain growth inhibition; at 50.0 µM; active compounds read high
# Method in brief: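 Readout: growth inhibition relative to vehicle-treated cultures. Compound exposure was carried out in a genetically defined yeast strain deficient in DNA damage repair.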
row,Structure (SMILES),growth inhibition
1,CC(C)c1cccc(C(C)C)c1NC(=O)C(=O)C1SC(=S)NC1=O (stereo not given),-23.6%
2,NC(=O)/C=C/c1ccc([N+](=O)[O-])cc1,33%
3,CN(C)CCCn1c(=O)nc2n(-c3ccccc3)c3ccccc3nc-2c1=O,9.3%
4,Cc1ccc(C2OC(=O)C(=O)C2=O)cc1 (stereo not given),-35.9%
5,ClC1=C(Cl)C2(Cl)C3C(CC4C3C3(Cl)C(Cl)=C(Cl)C4(Cl)C3(Cl)Cl)C1(Cl)C2(Cl)Cl (stereo not given),-7.65%
6,COc1ccc(C(=O)c2ccccc2)c(N)c1,11.2%
7,Cc1ccc(NC(=S)NC(=O)c2ccccc2)cc1,10.9%
8,c1ccc2c3c([nH]c2c1)C1(CCCCC1)c1c([nH]c2ccccc12)C31CCCCC1,-19.6%
9,Brc1cccc(CCOCc2ccccc2)c1,8.45%
10,CCN(CC)C(=O)C1C(C=C(C)C)C1(C)C (stereo not given),6.95%
11,CCCC(C)(CC)C(=O)O (stereo not given),7.45%
12,CC(C)(C)c1ccc(C(=O)NCSCC(NC(=O)CCC(N)C(=O)O)C(=O)NCC(=O)O)cc1 (stereo not given),-10.4%
13,COC(=O)CCBr,-19.8%
14,Cc1ccc(N2CCN(CCC(=O)O)CC2)cc1,-1.15%
15,Cc1sc2nc3n(c(=O)c2c1C)N=C(c1ccccc1)CS3,-29.4%
16,CC1=CC(=O)N2[C@H](OC[C@@H]2C(C)C)O1,6.4%
17,CC(/C=C/C(=O)c1sc(C(N)=S)nc1C)=C\c1ccccc1,4.55%
18,CN(C)CCNC(=O)C(C)(C)Oc1ccc(C(=O)c2ccc(Cl)cc2)cc1Cl,-1.55%
19,C=CC(=N)N,12.3%
20,Cc1ccc(S(=O)(=O)N/N=C/c2ccccc2)cc1,5.7%

row,Structure (SMILES),growth inhibition
1,COC(=O)C(/C(=N/NC(N)=O)C(=O)Nc1c(C)cccc1C(C)(C)C)c1nc2ccc(Cl)cc2[nH]c1=O (stereo not given),-3.9%
2,[Cl][Pt+2][Cl].[NH-]C(CO)C([NH-])CO (stereo not given),32.4%
3,N#CC(c1ccccc1)[N+](=O)[O-] (stereo not given),11.2%
4,CN=NNc1ccccc1,-1.4%
5,Nc1ccc(C(C(=O)O)c2ccccc2)cc1Cl (stereo not given),22.6%
6,O=c1cc(Cl)ncn1C1OC(CO)C(O)C1O (stereo not given),-17%
7,O=S(=O)(c1ccccc1)c1ccc(O)cc1,-20.8%
8,COC(=O)Cc1ccc2c(c1)Sc1ccc(CC(=O)OC)cc1N2C,-4.75%
9,CCC(C)CN1C(=O)NC(C)(Cc2ccccc2)C1=O (stereo not given),18.6%
10,CC(=O)CC(=O)NCCCc1ccccc1,-18.8%
11,COC(=O)C1(C)CCCC2(C)C3CC4OC4(C(C)C)CC3(O)CCC12 (stereo not given),-4.5%
12,COC(=O)c1c([N+](=O)[O-])ncn1C1CC(OC(C)=O)C(COC(C)=O)O1 (stereo not given),15.2%
13,COC(=O)c1c(O)ccc(O)c1C(=O)OC,-15.7%
14,COc1ccc(/C(=N/NS(=O)(=O)c2ccc([N+](=O)[O-])cc2)C2COC(=O)C2)cc1OC (stereo not given),6.15%
15,COc1cc(/C=N/NC(=O)Cc2cccc3ccccc23)ccc1O,21.1%
16,Nc1nc(-c2ccncc2)cc(-c2cc(-c3ccncc3)nc(N)n2)n1,-7.7%
17,O=[N+]([O-])c1cccc(NC(c2ccccc2)S(=O)(=O)O)c1 (stereo not given),-5.15%
18,O=[N+]([O-])C(C(Cl)=C(Cl)Cl)=C(N1CCCCC1)N1CCCCC1,-48.2%
19,CC1(C)OCC2(CO1)CSCCCSCC1(COC(C)(C)OC1)CSCCCSC2,-5.65%
20,C=C1CCC2[C@](C)(CCC[C@]2(C)C(=O)O)[C@@H]1CCc1ccoc1 (stereo not given in full),70.8% (active)

# Source: PubChem BioAssay (NCI)
